Assay [1] is described as follows: Cytometry Cell-Based qHTS for Inhibitors of the mTORC1 Signaling Pathway in MEF cells (AID 2668). Further: potency means the concentration at half of the fitted maximal effect. The method in brief: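 Read-out: phospho-rpS6 Ser235/236 immunofluorescence normalized to propidium iodide intensity, scored as % active cells against a rapamycin (7.5 nM) threshold. Cells: Tsc2-/-, p53-/- MEFs stably expressing WT Tsc2, compound-treated 24 hrs at 37 degree Celsius.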
(In qHTS, concentration-response curves come from the screen itself.)

In assay [2] the target is Ubiquitin carboxyl-terminal hydrolase 2 (Homo sapiens) (UniProt O75604). Nature of the assay: qHTS Validation Assay for Inhibitors of Ubiquitin-specific Protease USP2a Using CHOP2 as the Reporter (AID 463106). The method in brief:
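Readout was coupled fluorescence (Ex 485/Em 531 nm), read 60 min after adding 25 nM final Ub-CHOP2 and 25 nM reporter substrate. Beforehand, 10 nM final USP2 core had 30 min at RT with compound in pH 8.0 buffer. Curves were fitted after normalization to NEM and flagged for artifacts using time-zero reads.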

Assay [3] deals with DNA polymerase III PolC-type (Bacillus subtilis (strain 168)) (UniProt P13267). Nature of the assay: qHTS Validation Assay for the Inhibitors of DNA Replication in Gram-Positive Bacteria (AID 485295). Further: potency means the concentration at half of the fitted maximal effect. The method in brief:
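PicoGreen fluorescence (ex 480–485/em 535–540 nm) reports dsDNA synthesized on ssM13Gori template with dNTPs/NTPs. Enzyme: holoenzyme rebuilt from purified PolC, beta subunit, SSB and primase. Compound preincubated before substrate addition; RT throughout.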

Assay [4] deals with Tumor susceptibility gene 101 protein (Homo sapiens) (UniProt Q99816). Nature of the assay: qHTS Validation Assay for Iinhibitors of HIV-1 Budding by Blocking the Interaction of PTAP/TSG101 (AID 485342; calls by dose curve). The method in brief: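 FP read-out: FITC-PTAP peptide, 50 nM final, binding Tsg101 binding domain, 10 uM final; 20 min r.t.; 10 mM HEPES pH 7.5, 0.15 M NaCl, 0.01% Tween 20, 3 mM EDTA, 0.1 mM TCEP.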

Assay [5] can be described thus: qHTS Validation Assay to Find Inhibitors of Chronic Active B-Cell Receptor Signaling (AID 485345; active means well fitted curve in the direction sought with a large enough effect in the main read-out, with a control signal flat, not every such curve was filed as active). The method in brief:
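Read-out: ratio of filter-corrected green (IkappaBalpha fusion) to red (native) luciferase signal in doxycycline-induced TMD8 cells after 4 h at 37C. Titration spanned 46 uM–3 nM; Data were normalised to basal cells and 10 uM MG-132 wells.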

Assay [6] has as its target Beta-2 adrenergic receptor (Homo sapiens) (UniProt P07550). The assay is described as follows: qHTS validation assay of beta-arrestin-biased ligands of beta2-adrenergic receptor (AID 485366). An outline of the steps:
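Agonist activity is measured as luciferase luminescence downstream of beta-arrestin recruitment to recombinant beta2-AR in Tango cells. Exposure lasts 18 hr at 37 degrees C, and curves are categorized by r2, response size and activity.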

Assay [7] can be described thus: Quantitative high throughput screen for delayed death inhibitors of the malarial parasite plastid, 48 hour incubation (AID 488752). Further: nearly all actives have a fitted effect of over 65% in size. Further: potency means the concentration at half of the fitted maximal effect. The method in brief:
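Luciferase-expressing P. falciparum in RBCs, 2% Hct, 0.1% parasitemia final; RPMI 1640 + 0.5% Albumax; 48 h, 37 C, 5% CO2; luminescence readout, signal drop = growth inhibition.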

Assay [8] deals with Thioredoxin reductase 1, cytoplasmic (Rattus norvegicus) (UniProt O89049). Nature of the assay: qHTS Assay for Substrates of Mammalian Selenoprotein Thioredoxin Reductase 1 (TrxR1) (AID 488772).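 Further: series mostly up to about 57 µM; a drop in NADPH fluorescence below the no-compound background marks a TrxR1 substrate.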 An outline of the steps: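 In this dual-purpose format, potential substrates are identified from the first fluorescence read after selenite addition, not from the 8-minute delta. Rat enzyme is preincubated with NADPH and then with compound at ~22 deg C.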

For assay [9] the target is unchanged. Nature of the assay: qHTS Assay for Inhibitors of Mammalian Selenoprotein Thioredoxin Reductase 1 (TrxR1) (AID 488773). Further: nearly all actives have a fitted effect of over 40% in size. Further: potency means the concentration at half of the fitted maximal effect. The conditions noted are these: Potency: inhibition. The method in brief:
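Inhibition is scored from the loss of NADPH fluorescence between first and last reads of an 8-min kinetic run. Selenite (400 uM) was the substrate, added after 15 min compound preincubation at room temperature.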

The target of assay [10] is Flap endonuclease 1 (Homo sapiens) (UniProt P39748). Nature of the assay: qHTS Validation Assay for the Inhibitors of Human Flap endonuclease 1 (FEN1) (AID 488816). The method in brief: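 qHTS format: compounds and 10 nM FEN1 incubated 15 min at room temperature before adding 50 nM substrate. Cleavage followed by reads at 0 and 15 min; normalized data fitted to a four-parameter Hill curve.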

Assay [11] concerns the target Chromobox protein homolog 1 (Homo sapiens) (UniProt P83916). Nature of the assay: qHTS Validation Assay for Inhibitors of HP1-beta Chromodomain Interactions with Methylated Histone Tails (AID 488953). Further: nearly all actives have a fitted effect of over 50% in size. Further: potency means the concentration at half of the fitted maximal effect. An outline of the steps: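 AlphaScreen proximity readout: streptavidin donor and Ni-chelate acceptor beads, 10 ug/mL final, 30 min dark, RT. Complex of 50 nM HP1-beta and 50 nM b-H3(1-18)K9me3 formed 30 min, then compound-treated 30 min; PBS pH 7.4/0.01% Tween-20.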

The target of assay [12] is Methanococcus maripaludis chaperonin (MmCpn) (UniProt Q6LX38). The assay is described as follows: High-Throughput Screening for Modulators of Cytosolic Chaperonin Activity: MmCpn Primary Screen (AID 488978). An outline of the steps: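 ADP formation read by HTRF Transcreener, 665/590 nm emission after 320 nm excitation. Enzyme: archaeal chaperonin at 50 nM final; substrate ATP 30 uM final; 10 min, 37C, after 5 min compound preincubation at RT.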

Assay [13] addresses Transient receptor potential cation channel subfamily V member 1 (Homo sapiens) (UniProt Q8NER1). Nature of the assay: HTS Assay for Compounds that Act as Enhancers of the Vanilloid Receptor 1 (AID 488979). An outline of the steps:
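Calcium influx kinetics via Fluo-8 (480/520 nm) in TRPV1-expressing cells, 2000/well cultured overnight at 35.5C. Compound-alone read 3 min (agonist phase), followed by EC20 capsaicin challenge for 2 min (enhancer phase).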

Assay [14] has as its target Thyrotropin receptor (Homo sapiens) (UniProt P16473). The assay is described as follows: qHTS Assay for Antagonists of the Thyroid Stimulating Hormone Receptor (AID 488980). Further: series mostly up to about 58 µM. The method in brief:
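TSHR-HEK293 cells; 70 uM RO 20-1724 PDE inhibitor; compound + EC80 TSH (4 nM final); anti-cAMP cryptate antibody/cAMP-d2 in lysis buffer, 30 min RT; HTRF 665/620 nm read.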

Assay [15] is described as follows: Validation screen for small molecules that induce DNA re-replication in MCF 10A normal breast cells (AID 463097). Further: nearly all actives have a fitted effect of over 60% in size. Further: potency means the concentration at half of the fitted maximal effect. An outline of the steps: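 250 MCF 10A cells/well; compound pin-transferred; 48 hr, 37 C, 5% CO2; Hoechst 40 min; imaged 405/500-530 nm. Hits = more high-intensity nuclei.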
The target in assay [16] is ATP-dependent 6-phosphofructokinase (Trypanosoma brucei brucei) (UniProt O15648). The assay is described as follows: qHTS Validation Assay to Find Inhibitors of T. brucei phosphofructokinase (AID 485368). The method in brief: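 Inhibition derived from concentration-response curves of luminescence, ranked by r2, response size and curve class; the underlying reaction used 1.25 nM PFK, 0.1 mM ATP and 0.5 mM F6P, 45 min, room temperature.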

The target in assay [17] is M-phase phosphoprotein 8 (Homo sapiens) (UniProt Q99549). Nature of the assay: qHTS Validation Assay for Inhibitors for MPP8 Chromodomain Interactions with Methylated Histone Tails (AID 488949).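 Further: AlphaScreen signal from MPP8 chromodomain bound to biotinylated H3K9me3 peptide; top concentration of the series differs between compounds; nearly all actives have a fitted effect of over 55% in size.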 An outline of the steps: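 AlphaScreen read-out: streptavidin donor and nickel chelate acceptor beads (final 10 ug/mL), 30 min in the dark at RT. Complex of 50 nM MPP8 and 50 nM b-H3(1-18)K9me3 peptide had been exposed to compounds for 30 min beforehand.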

For assay [18], the target named is D(1A) dopamine receptor (Homo sapiens) (UniProt P21728). Nature of the assay: HTS Assay for Allosteric Agonists of the Human D1 Dopamine Receptor: Primary Screen for Agonists (AID 488981). An outline of the steps: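 Calcium flux in an inducible, force-coupled HEK293 Trex D1 line (overnight at 30 C): agonist mode is the 180 s kinetic read after compound; potentiator mode is the following 180 s read after dopamine at EC20.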

Assay [19] is described as follows: Quantitative high throughput screen for delayed death inhibitors of the malarial parasite plastid, 96 hour incubation (AID 488745).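 Further: luciferase-expressing P. falciparum in erythrocytes at 2% hematocrit and 0.1% parasitemia; series mostly up to about 29 µM; nearly all actives have a fitted effect of over 70% in size.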 An outline of the steps: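 Luciferase-expressing P. falciparum, infected RBCs 2% Hct/0.1% parasitemia (final); 96 h cpd exposure, 37 C, 5% CO2; RPMI 1640 + 0.5% Albumax, bicarbonate, gentamycin. Readout: luminescence loss = growth inhibition.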

Records with an inconclusive call do not appear. Active and inactive are the calls of the source. Unless noted, the call rests on the fitted dose curve; in most records, active means well fitted curve in the direction sought with a large enough effect; inconclusive means small, poorly fitted or top-dose-only effect, or another doubt; inactive means no such curve, though single readings can be large; an effect the other way counts as inactive or inconclusive.

Sequence of Ubiquitin carboxyl-terminal hydrolase 2 (Homo sapiens) (O75604 whole entry, looked up): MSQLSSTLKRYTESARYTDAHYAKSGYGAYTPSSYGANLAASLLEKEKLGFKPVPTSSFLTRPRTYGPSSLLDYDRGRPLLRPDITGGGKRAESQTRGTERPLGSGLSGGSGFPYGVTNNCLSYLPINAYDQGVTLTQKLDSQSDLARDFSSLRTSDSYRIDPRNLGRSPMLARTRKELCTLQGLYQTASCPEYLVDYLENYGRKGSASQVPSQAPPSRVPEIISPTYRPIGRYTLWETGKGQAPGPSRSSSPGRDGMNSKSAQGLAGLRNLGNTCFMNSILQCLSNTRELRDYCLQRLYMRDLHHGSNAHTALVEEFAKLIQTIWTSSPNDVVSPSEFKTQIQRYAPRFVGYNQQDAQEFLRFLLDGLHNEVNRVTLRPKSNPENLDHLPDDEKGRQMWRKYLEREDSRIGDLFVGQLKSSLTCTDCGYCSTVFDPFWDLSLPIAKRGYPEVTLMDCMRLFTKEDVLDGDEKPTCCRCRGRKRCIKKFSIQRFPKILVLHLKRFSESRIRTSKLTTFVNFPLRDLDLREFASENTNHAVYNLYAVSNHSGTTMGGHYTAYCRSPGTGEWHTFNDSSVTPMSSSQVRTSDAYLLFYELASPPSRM
Sequence of D(1A) dopamine receptor (Homo sapiens) (P21728 whole entry, looked up): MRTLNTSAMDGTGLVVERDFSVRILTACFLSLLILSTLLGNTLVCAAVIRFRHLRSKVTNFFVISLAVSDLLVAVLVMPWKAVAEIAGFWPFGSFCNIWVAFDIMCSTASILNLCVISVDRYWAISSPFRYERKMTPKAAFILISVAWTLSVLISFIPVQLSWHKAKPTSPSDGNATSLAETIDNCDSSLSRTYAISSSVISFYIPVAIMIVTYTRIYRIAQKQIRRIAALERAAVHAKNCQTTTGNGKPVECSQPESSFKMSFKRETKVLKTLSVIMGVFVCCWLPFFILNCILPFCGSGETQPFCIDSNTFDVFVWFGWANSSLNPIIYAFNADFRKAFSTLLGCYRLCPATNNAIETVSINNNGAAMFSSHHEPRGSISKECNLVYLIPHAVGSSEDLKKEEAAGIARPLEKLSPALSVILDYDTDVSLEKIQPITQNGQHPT
Sequence of Tumor susceptibility gene 101 protein (Homo sapiens) (Q99816 whole entry, looked up, the tested form may be a part): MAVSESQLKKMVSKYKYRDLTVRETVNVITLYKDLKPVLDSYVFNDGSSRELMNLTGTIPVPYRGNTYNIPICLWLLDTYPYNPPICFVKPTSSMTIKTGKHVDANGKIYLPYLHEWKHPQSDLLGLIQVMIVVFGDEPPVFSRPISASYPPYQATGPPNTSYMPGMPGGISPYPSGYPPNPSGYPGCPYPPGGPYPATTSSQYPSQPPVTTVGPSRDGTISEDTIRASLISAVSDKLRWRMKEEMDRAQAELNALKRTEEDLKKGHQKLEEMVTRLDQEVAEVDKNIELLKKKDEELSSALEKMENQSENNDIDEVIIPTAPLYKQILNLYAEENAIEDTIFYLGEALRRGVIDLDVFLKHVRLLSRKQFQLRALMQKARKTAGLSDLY
Sequence of ATP-dependent 6-phosphofructokinase (Trypanosoma brucei brucei) (O15648 whole entry, looked up): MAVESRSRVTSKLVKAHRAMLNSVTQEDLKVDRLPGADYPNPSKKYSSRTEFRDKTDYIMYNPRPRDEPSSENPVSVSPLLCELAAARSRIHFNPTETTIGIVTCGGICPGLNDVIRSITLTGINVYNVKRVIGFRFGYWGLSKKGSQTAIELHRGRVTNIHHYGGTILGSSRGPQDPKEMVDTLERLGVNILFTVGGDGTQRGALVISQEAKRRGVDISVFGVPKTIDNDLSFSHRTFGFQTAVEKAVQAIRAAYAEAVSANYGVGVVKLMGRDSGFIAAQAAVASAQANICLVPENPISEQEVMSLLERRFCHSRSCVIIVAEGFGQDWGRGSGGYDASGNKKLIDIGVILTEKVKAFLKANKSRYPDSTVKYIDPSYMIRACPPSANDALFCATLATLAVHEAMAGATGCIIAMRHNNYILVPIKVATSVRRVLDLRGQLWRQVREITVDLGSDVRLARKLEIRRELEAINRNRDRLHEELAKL
Sequence of DNA polymerase III PolC-type (Bacillus subtilis (strain 168)) (P13267 whole entry, looked up): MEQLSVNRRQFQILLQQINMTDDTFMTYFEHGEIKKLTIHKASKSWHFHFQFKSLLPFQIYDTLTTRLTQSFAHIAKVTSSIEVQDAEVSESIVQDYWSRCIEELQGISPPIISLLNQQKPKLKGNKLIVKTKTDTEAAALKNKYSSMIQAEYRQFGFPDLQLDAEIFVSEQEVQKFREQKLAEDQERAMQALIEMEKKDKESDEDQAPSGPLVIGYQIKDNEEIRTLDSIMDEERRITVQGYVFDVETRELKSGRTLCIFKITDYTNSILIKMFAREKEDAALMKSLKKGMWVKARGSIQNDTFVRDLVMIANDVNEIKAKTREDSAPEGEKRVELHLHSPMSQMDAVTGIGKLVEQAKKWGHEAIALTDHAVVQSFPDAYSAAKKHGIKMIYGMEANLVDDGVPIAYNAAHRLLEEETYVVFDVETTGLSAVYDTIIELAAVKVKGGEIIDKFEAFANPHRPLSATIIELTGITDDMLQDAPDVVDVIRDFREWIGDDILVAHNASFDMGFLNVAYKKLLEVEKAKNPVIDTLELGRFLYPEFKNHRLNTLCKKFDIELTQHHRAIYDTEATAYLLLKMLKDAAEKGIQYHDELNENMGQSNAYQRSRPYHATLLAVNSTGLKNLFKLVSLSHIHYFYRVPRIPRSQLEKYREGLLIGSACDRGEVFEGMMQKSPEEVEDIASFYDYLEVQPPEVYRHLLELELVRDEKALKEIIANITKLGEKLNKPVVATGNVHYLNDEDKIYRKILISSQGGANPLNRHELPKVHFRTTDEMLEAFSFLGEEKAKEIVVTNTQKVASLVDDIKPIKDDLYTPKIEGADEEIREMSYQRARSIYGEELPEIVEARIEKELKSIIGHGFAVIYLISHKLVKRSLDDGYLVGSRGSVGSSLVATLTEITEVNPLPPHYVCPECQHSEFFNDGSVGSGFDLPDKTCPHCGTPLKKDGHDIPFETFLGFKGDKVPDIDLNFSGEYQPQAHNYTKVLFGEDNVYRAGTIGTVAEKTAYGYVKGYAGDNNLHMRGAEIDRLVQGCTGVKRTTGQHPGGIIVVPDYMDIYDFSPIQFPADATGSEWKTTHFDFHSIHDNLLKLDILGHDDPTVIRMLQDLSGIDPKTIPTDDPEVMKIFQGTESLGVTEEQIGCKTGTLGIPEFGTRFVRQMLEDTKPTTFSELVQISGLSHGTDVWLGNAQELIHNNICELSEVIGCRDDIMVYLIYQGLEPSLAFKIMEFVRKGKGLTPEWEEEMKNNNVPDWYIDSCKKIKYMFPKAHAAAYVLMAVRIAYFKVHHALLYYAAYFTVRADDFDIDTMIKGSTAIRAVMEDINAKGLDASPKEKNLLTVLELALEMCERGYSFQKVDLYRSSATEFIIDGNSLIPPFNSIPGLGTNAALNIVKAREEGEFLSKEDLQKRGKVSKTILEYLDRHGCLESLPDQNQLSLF
Sequence of M-phase phosphoprotein 8 (Homo sapiens) (Q99549 whole entry, looked up): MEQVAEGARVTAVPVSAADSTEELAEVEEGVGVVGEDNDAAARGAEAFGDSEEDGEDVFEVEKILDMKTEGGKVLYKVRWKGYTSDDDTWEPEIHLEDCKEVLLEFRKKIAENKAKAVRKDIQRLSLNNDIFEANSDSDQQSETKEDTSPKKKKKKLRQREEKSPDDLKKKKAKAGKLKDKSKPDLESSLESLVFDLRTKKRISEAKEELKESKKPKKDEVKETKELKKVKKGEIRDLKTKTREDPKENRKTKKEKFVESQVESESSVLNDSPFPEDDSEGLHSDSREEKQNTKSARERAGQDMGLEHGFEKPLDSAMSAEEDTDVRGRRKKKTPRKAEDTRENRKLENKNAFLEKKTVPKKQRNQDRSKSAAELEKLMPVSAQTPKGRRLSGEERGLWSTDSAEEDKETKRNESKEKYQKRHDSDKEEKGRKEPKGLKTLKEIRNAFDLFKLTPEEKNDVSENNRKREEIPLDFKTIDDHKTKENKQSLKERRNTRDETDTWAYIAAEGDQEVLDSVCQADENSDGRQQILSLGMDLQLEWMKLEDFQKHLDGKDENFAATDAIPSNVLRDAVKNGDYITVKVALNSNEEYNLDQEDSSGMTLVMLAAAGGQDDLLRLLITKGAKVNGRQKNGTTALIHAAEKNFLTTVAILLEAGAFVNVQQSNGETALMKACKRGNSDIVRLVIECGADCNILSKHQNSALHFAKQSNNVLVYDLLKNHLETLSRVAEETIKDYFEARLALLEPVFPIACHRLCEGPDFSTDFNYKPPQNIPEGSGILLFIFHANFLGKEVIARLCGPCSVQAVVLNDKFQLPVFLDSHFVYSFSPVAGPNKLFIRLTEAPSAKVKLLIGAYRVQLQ
Sequence of Transient receptor potential cation channel subfamily V member 1 (Homo sapiens) (Q8NER1 whole entry, looked up): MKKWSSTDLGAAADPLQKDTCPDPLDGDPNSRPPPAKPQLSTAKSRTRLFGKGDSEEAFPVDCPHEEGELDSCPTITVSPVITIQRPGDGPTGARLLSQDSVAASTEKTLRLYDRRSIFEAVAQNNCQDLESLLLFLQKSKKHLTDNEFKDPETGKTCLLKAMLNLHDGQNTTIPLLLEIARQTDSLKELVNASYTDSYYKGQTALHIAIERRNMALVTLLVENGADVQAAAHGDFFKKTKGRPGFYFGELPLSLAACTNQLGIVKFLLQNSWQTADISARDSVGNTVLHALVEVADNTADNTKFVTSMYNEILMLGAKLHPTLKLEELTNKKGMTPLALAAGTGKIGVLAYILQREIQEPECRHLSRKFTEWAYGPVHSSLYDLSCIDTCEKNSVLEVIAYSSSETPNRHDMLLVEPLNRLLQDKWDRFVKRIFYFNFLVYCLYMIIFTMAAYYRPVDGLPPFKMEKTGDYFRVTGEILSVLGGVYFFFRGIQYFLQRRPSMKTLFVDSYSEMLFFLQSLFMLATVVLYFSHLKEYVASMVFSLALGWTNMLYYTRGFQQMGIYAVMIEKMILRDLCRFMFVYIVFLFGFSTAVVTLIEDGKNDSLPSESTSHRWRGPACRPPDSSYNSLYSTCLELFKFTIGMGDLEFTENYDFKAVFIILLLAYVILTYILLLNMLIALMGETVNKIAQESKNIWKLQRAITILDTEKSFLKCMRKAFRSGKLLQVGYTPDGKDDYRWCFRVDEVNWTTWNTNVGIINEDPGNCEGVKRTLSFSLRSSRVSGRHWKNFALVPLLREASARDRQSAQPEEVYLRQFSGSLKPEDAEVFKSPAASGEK

For `CC(=O)c1c(O)c(C)c(O)c(Cc2c(O)c3c(c(C(=O)/C=C/c4ccccc4)c2O)OC(C)(C)C=C3)c1O`, the Potency entry in assay [1], in [2], in assay [5] and in [10] was “inactive” each time. Besides, the Potency is 18.9 µM (active) in assay [3], 14.7 µM (active) in [7], 2.12 µM (active) in assay [9] and 12.6 µM (active) in assay [11]. Also, the result in assay [4], in assay [6], in [8], in assay [12], in assay [13] and in assay [14] was inactive.

As to `Ic1ccccc1CNC1C2CCN(CC2)C1C(c1ccccc1)c1ccccc1` (stereo not given), the Potency in assay [1] was 6.56 µM (active); in [15], 17.8 µM (active); in assay [11], 44.7 µM (active). For the same molecule, the Potency entry in [2], in [3], in assay [16], in [9], in assay [10] and in assay [17] was “inactive” in each case. Further, the molecule was classed as inactive in assay [4], in assay [6], in [8], in assay [12] and in [14].

As to `COc1ccc2c(c1O)-c1cccc3c1[C@@H](C2)N(C)CC3`, the Potency entry in assay [1], in assay [2], in assay [3], in assay [9], in assay [10] and in assay [18] was “inactive” throughout. For the same molecule, the molecule was classed as inactive in assay [4], in assay [6], in assay [8] and in [12].

With `N#CCCN`, the Potency result in assay [1], in assay [2], in [3], in assay [5], in assay [16] and in [9] was “inactive” in each case. For the same molecule, the Potency result in assay [10], in [17], in assay [11] and in assay [18] was “inactive” throughout. For the same molecule, the result in assay [4], in assay [6], in assay [8] and in assay [12] was inactive.

As for `CC(C)[C@@]1(NC(=O)[C@@H]2C[C@@H]3c4cccc5[nH]cc(c45)C[C@H]3N(C)C2)O[C@@]2(O)[C@@H]3CCCN3C(=O)[C@H](Cc3ccccc3)N2C1=O`, the Potency entry in [1], in [2], in [3], in [5], in assay [16] and in assay [10] was “inactive” each time. Also, the Potency result in [17] and in [18] was “inactive” each time. Further, the call in assay [4], in assay [6], in assay [8] and in assay [12] was inactive.

In the case of `Clc1cc(I)cc(Cl)c1NC1=NCCN1`, the Potency entry in assay [1], in assay [15], in [2], in assay [3], in [5] and in assay [19] was “inactive” in each case. For the same molecule, the Potency result in assay [7], in [9], in assay [10], in assay [17] and in assay [11] was “inactive” throughout. The molecule was classed as inactive in assay [4], in assay [6], in assay [8], in assay [12], in assay [13] and in [14].

With `N[C@@H](Cn1oc(=O)[nH]c1=O)C(=O)O`, the Potency entry in assay [1], in assay [15], in [2], in [3], in assay [5] and in assay [16] was “inactive” throughout. For the same molecule, the Potency result in [19], in [7], in assay [9], in assay [10], in assay [17] and in assay [11] was “inactive” in each case. For the same molecule, the Potency entry in assay [18] was “inactive”. The call in assay [4], in [6], in assay [8], in [12], in assay [13] and in [14] was inactive.
